Data from the supplement of paper PMC13380429.

System: Vero E6 infected with SARS-CoV-2
Experiment: inhibition of SARS-CoV-2 cytopathic effect; higher = more antiviral protection, active = above 15
Conditions: 48 h

Measured: inhibition of SARS-CoV-2 cytopathic effect

C=C1c2cccc(O)c2C(=O)C2=C(O)[C@]3(O)C(=O)C(C(N)=O)=C(O)[C@@H](N(C)C)[C@@H]3[C@@H](O)[C@H]12 [methacycline]
inactive: 1 nM 1.27% | 8.33 nM -0.1% | 100 nM 1.49% | 833.33 nM 0.36% | 10000 nM 2.34%

OCCN1CCN(CCCN2c3ccccc3Sc3ccc(Cl)cc32)CC1 [perphenazine]
inactive: 1 nM 1.39% | 8.33 nM 1.94% | 100 nM 0.83% | 833.33 nM -2.86% | 10000 nM 2.67%

COc1ccc([C@@H]2CC(=O)c3c(O)cc(O[C@@H]4O[C@H](CO[C@@H]5O[C@@H](C)[C@H](O)[C@@H](O)[C@H]5O)[C@@H](O)[C@H](O)[C@H]4O)cc3O2)cc1O [hesperidin]
inactive: 1 nM 1.23% | 8.33 nM 2.76% | 100 nM 0.86% | 833.33 nM 0.15% | 10000 nM 1.25%

NCC(=O)N1C[C@H](NC(=O)c2ccccc2)C[C@H]1C(=O)O [danegaptide]
inactive: 1 nM -2% | 8.33 nM -0.68% | 100 nM 1.14% | 833.33 nM -0.88% | 10000 nM 3.55%

c1cc2c(cc1[C@H]1OC[C@H]3[C@@H]1CO[C@@H]3c1ccc3c(c1)OCO3)OCO2 [sesamin]
inactive: 1 nM -1.62% | 8.33 nM -0.09% | 100 nM -0.37% | 833.33 nM 0.48% | 10000 nM -1.08%

COc1cc(C2Oc3cc([C@H]4Oc5cc(O)cc(O)c5C(=O)[C@@H]4O)ccc3OC2CO)ccc1O (stereo not given in full) [silibinin]
inactive: 1 nM -0.88% | 8.33 nM -0.77% | 100 nM 0.27% | 833.33 nM -1.29% | 10000 nM 1.72%
